KCNQ2 block – rat KCNQ2 potassium channel inhibitors, primary screen, cell-based, CHO-K1, FluxOR thallium flux, B-score | B-score at 10 µM | 20 min; active compounds read low | AID 2156, 2009 | 1.1% of 310,000 active;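 active means fluorescence ratio B-score at most minus 3 library SDs, with starting brightness B-score within 2 library SDs, cut at about -5.5 in these data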
KCNQ2 enhance – potentiators of rat KCNQ2 potassium channel; Potassium voltage-gated channel subfamily KQT member 2 (Rattus norvegicus), O88943; CHO-K1 KCNQ2, FluxOR thallium flux fluorescence; active compounds read high; B-score at 10 µM; 0.54% of 310,000 active; AID 2239, 2010;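 active means fluorescence ratio B-score at least 3 SD of library B-scores, with initial fluorescence B-score within 3 of them, cut at about 5.3 in these data; same plate scores as AID 2156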;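 further: B-score of peak minus minimum over baseline fluorescence ratio after K+ and Tl+ stimulus; positive B-score means potentiation of KCNQ2 with more thallium influx and brighter signal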
Kir21 conf inh – mouse Kir2.1 channel blockers, retest, confirmation, cell-based, FluxOR thallium flux, duplicate; shares compounds with KCNQ2 enhance; Kir2.1-expressing cells, FluxOR thallium flux fluorescence; active compounds read low; Tl flux remaining, % of negative control (active compounds read low), % at 10 µM; 41% of 2,300 active;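 active means Primary-screen hit whose thallium flux fell at least 3 control SD below untreated wells in both duplicates, with normal baseline fluorescence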;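 further: 0% = blank wells without stimulus and 100% = stimulated no-compound controls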
HEK293 Tl flux – counter-screen for Kir2.1 inhibitors: effect in parental HEK293 cells; AID 2105; FluxOR thallium flux fluorescence; 0% = unstimulated blank wells; 19% of 2,300 active; FluxOR signal as % of negative control (100 = no effect), % at 10 µM; shares compounds with KCNQ2 enhance;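 active means dye signal at least 3 control SD above or below untreated wells in both duplicates, raw fluorescence within 3, either direction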;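 further: percent is based on the flux ratio of peak minus minimum fluorescence over baseline F0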
CHO-K1 Tl ctr – nonspecific thallium flux increase in parental CHO-K1, confirmation, counter-screen for KCNQ2 potentiator project, cell-based, FluxOR thallium flux, duplicate. 43% of 1,200 active. AID 2282, 2010. shares compounds with KCNQ2 enhance. activity increase over 3SD of controls, % at 10 µM. parental CHO-K1 cells, FluxOR thallium flux fluorescence; zero = vehicle mean+3SD, 100% = vehicle-minus-blank window;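 active means signal rise of at least 3 SD above the untreated control mean, in both duplicate wells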;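 further: counter screen of KCNQ2 potentiator hits so any rise reflects channel-independent effects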
KCNQ1 pot spec – human KCNQ1 channel potentiation off-target, confirmation, selectivity assay for KCNQ2 potentiator project, cell-based, CHO, FluxOR thallium flux. shares compounds with KCNQ2 enhance. CHO KCNQ1 stable, FluxOR thallium flux fluorescence; beyond 3SD, as % of vehicle-control signal. activation over 3SD threshold, % at 10 µM. 28% of 1,200 active. AID 2283, 2010;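 active means fluorescence ratio rise of at least 3 SD of vehicle wells above their mean, in both replicate wells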;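 further: 0% = vehicle mean plus 3 SD and 100% = vehicle minus unstimulated blank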
Target sequence (P51787 whole entry, looked up): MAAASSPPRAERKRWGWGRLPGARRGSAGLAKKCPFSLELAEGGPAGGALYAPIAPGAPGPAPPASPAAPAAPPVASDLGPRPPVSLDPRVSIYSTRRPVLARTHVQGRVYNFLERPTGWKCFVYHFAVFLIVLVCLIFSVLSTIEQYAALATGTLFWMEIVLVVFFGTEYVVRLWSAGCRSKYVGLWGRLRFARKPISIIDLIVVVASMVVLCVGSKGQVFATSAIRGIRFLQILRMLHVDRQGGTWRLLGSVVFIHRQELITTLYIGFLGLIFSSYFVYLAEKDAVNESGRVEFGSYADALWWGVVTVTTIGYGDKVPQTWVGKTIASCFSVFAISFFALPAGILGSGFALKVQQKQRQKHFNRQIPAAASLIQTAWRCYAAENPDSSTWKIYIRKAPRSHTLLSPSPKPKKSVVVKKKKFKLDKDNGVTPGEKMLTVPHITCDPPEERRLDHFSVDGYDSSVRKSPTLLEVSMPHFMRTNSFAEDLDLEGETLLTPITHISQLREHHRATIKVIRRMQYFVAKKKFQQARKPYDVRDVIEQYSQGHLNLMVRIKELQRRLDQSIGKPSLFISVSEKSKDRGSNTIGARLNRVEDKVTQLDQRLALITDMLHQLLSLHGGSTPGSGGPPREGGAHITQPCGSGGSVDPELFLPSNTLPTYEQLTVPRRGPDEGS
KCNQ2 pot conf – rat KCNQ2 channel potentiators, confirmation, cell-based, CHO, FluxOR thallium flux, duplicate | shares compounds with KCNQ2 enhance | CHO-KCNQ2 cells, FluxOR thallium flux fluorescence | potentiation, less the hit threshold, % at 10 µM | 68% of 1,200 active | AID 2287, 2010;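 active means fluorescence ratio rising 3 SD or more over the vehicle control mean in both replicates, plus primary screen hit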;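 further: peak minus minimum thallium fluorescence divided by baseline after K/Tl stimulus; 0% = vehicle mean plus 3 SD and 100% = vehicle minus unstimulated blank difference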
Kir21 spec – mouse Kir2.1 channel activation off-target, confirmation, selectivity assay for KCNQ2 potentiator project, cell-based, HEK293, FluxOR thallium flux | 2% of 1,200 active | HEK293 Kir2.1, FluxOR thallium flux fluorescence | shares compounds with KCNQ2 enhance | AID 2345, 2010 | activity over 3SD threshold, % at 10 µM;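 active means fluorescence ratio rise of at least 3 SD above the vehicle-control mean, seen in both replicates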;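 further: 0% = vehicle mean plus 3 SD and 100% = vehicle minus no-stimulus blank window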
KCNQ2 W236L MoA – potentiators of retigabine-insensitive KCNQ2 W236L, mechanism study for KCNQ2 potentiator project, cell-based, rat KCNQ2 W236L, CHO, automated patch clamp; shares compounds with KCNQ2 enhance; automated patch clamp current; current increase over 3SD of negative controls (%), active compounds read high, % at 25 µM; 10% of 940 active; AID 2558, 2010;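 active means current increase at least 3 SD of the untreated controls above them in both duplicate recordings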
* = called active by the depositor. An excerpt weighted towards active compounds, which were near 1.6% of everything screened.

CC1CCN(S(=O)(=O)c2ccc(C(=O)N3CCOCC3)cc2)CC1 was read as KCNQ2 block inactive and KCNQ2 enhance 1.25.
Screening Cc1ccc(S(=O)(=O)O/N=C2\CCCc3ccccc32)cc1 returned KCNQ2 block inactive and KCNQ2 enhance 1.48.
`COc1ccc(CNCc2ccco2)cc1OCc1ccccc1` gave KCNQ2 block inactive and KCNQ2 enhance 0.49.
`COc1cccc(NC(=O)c2nc(SC)ncc2Cl)c1` gave KCNQ2 block inactive and KCNQ2 enhance 0.34.
Screening CC(NC(=S)NC1CCCCC1)c1ccc(C(C)(C)C)cc1 (centres undefined) returned KCNQ2 block inactive, KCNQ2 enhance 9.86*, Kir21 conf inh inactive, HEK293 Tl flux inactive, CHO-K1 Tl ctr -6.5, KCNQ1 pot spec -17.8, KCNQ2 pot conf 16.3*, Kir21 spec -34.5 and KCNQ2 W236L MoA inactive.
For CCn1cc(S(=O)(=O)NCc2ccc(OC)cc2)cn1 the results were KCNQ2 block inactive and KCNQ2 enhance 0.58.
C[C@@H](CN1C2=NC[C@H](Cc3ccccc3)N2C[C@H]1Cc1ccc(O)cc1)NC(=O)CCC1CCCCC1 was read as KCNQ2 block inactive.
O=C(NCCc1ccccc1)c1c(F)c(F)c(F)c(F)c1F was read as KCNQ2 block inactive and KCNQ2 enhance 0.26.
For Cc1cc(SCC(=O)OCC(=O)N2CCCC2=O)c(C)cc1Br the results were KCNQ2 block inactive, KCNQ2 enhance 1.06, Kir21 conf inh inactive and HEK293 Tl flux inactive.
`Cc1oc(-c2ccccc2F)nc1CS(=O)CC(=O)NC1CCCCC1` (centres undefined) gave KCNQ2 block inactive and KCNQ2 enhance 0.87.
CCN1CCc2c(C#N)c(N3CCCCC3)nc(N3CCOCC3)c2C1 was read as KCNQ2 block inactive.
CCCC(c1nnnn1CS(=O)(=O)c1ccc(C)cc1)N1CCC(C(N)=O)CC1 (centres undefined) was read as KCNQ2 block inactive.
`C=CS(=O)(=O)c1sc(Cl)c(N2CCOCC2)c1[N+](=O)[O-]` gave KCNQ2 block -6.79*, KCNQ2 enhance -6.79, Kir21 conf inh 19.5%* and HEK293 Tl flux 48.5%*.
For NC(=Nc1ccccc1)Nc1ccccc1 the results were KCNQ2 block inactive, KCNQ2 enhance 5.84*, Kir21 conf inh inactive, HEK293 Tl flux inactive, CHO-K1 Tl ctr 8.7*, KCNQ1 pot spec -5.8, KCNQ2 pot conf 19.6*, Kir21 spec -23.1 and KCNQ2 W236L MoA inactive.
For CCC1(C)Cc2ccccc2-c2[nH]c(=S)[nH]c(=O)c21 (centres undefined) the results were KCNQ2 block inactive and KCNQ2 enhance 1.22.
Cc1ccc(-c2nnc(SCc3ccc(C#N)cc3)n2Cc2ccco2)cc1 was read as KCNQ2 block inactive.
COc1ccc(OC)c(NC(=O)C(=O)NNC(=O)COc2ccc(Br)cc2C)c1 was read as KCNQ2 block inactive, KCNQ2 enhance 17.2*, Kir21 conf inh inactive, HEK293 Tl flux 349.5%*, CHO-K1 Tl ctr -8.3, KCNQ1 pot spec 12.0*, KCNQ2 pot conf 68.0*, Kir21 spec -14.7 and KCNQ2 W236L MoA inactive.
Screening O=C(O)CCSc1ncnc2sc(-c3ccccc3)cc12 returned KCNQ2 block inactive, KCNQ2 enhance 9.55*, Kir21 conf inh inactive, HEK293 Tl flux 197.5%*, CHO-K1 Tl ctr 16.8*, KCNQ1 pot spec 3.1*, KCNQ2 pot conf 33.2*, Kir21 spec -21.0 and KCNQ2 W236L MoA 16.4%*.
CC(NCC(O)COc1ccc2ccccc2c1)c1ccccc1 (centres undefined) was read as KCNQ2 block inactive and KCNQ2 enhance 0.03.
`COc1ccc(NC(=O)/C(Cl)=C(/Cl)S(=O)Cc2ccccc2)cn1` (centres undefined) gave KCNQ2 block inactive, KCNQ2 enhance 12.3*, Kir21 conf inh inactive, HEK293 Tl flux 63.5%*, CHO-K1 Tl ctr 0.3*, KCNQ1 pot spec -14.7, KCNQ2 pot conf 11.6*, Kir21 spec -44.9 and KCNQ2 W236L MoA 3.2%*.
Screening COc1cc2c(cc1OC)CN(CC(=O)Nc1cccc(C(F)(F)F)c1)CC2 returned KCNQ2 block inactive.
O=C(Nc1nccs1)[C@@H]1CC=C[C@@H]2CCN(Cc3ccccc3)C(=O)[C@@H]21 was read as KCNQ2 block inactive and KCNQ2 enhance 1.23.
`COc1ccc(NC(=O)C(Cc2cc(C)cc(C)c2)C(C)C(=O)O)cc1` (centres undefined) gave KCNQ2 block inactive and KCNQ2 enhance 0.41.
For Cc1ccc(NC(=S)NCCc2ccccc2)c(C)c1 the results were KCNQ2 block inactive.
For Cc1onc(-c2ccccc2)c1CNS(=O)(=O)c1cccc(Br)c1 the results were KCNQ2 block inactive, KCNQ2 enhance 0.46, Kir21 conf inh 52.0%* and HEK293 Tl flux inactive.
Screening Cc1cc(N2CCCC2)ccc1NC(=O)COc1cccc(C(F)(F)F)c1 returned KCNQ2 block inactive, KCNQ2 enhance 6.4*, Kir21 conf inh inactive, HEK293 Tl flux inactive, CHO-K1 Tl ctr -10.8, KCNQ1 pot spec -12.4, KCNQ2 pot conf 6.0*, Kir21 spec -39.9 and KCNQ2 W236L MoA inactive.

Screening data: PubChem BioAssay, Johns Hopkins Ion Channel Center
